The subject of one assay is Plasmodium falciparum. In words: GSK_TCMDC: Inhibition of Plasmodium falciparum 3D7 in whole red blood cells, using parasite LDH activity as an index of growth. Test compounds present at 2uM. It counts as functional.
One may read the Inhibition as the percentage by which the read-out fell short of the control. Read a low Inhibition as a response near the control. As to `CC(C)CNCc1ccc(-c2ccc(CN(C(=O)NCCc3ccccc3)C3CCN(Cc4ccccc4)CC3)cc2)cc1.O=C(O)C(F)(F)F`, the Inhibition was found to be 98%.

With `Cn1cc(-c2ccccc2C(=O)O)c(=O)c2cc(Cl)ccc21`, the Inhibition stood at 89%.

Compound `Cc1cc(-c2nc3ccc(C(=O)NCc4ccccc4)cc3n2C2CCN(C(=O)c3ccc(-c4ccccc4)cc3)CC2)ccn1` returned an Inhibition of 95%.

Compound `O=C(O)C(F)(F)F.O=C(c1ccccc1)N(Cc1ccccc1-c1ccc(CNCCc2ccccc2)cc1)C1CCN(Cc2ccccc2)CC1` showed an Inhibition of 95%.

`Nc1cccc(CNCc2cccc(-c3cccc(-c4nc5cc(F)ccc5[nH]4)c3)c2)c1.O=C(O)C(F)(F)F` came in with an Inhibition of 100%.

In the case of `Cc1ccc(Nc2nccc(NCC(O)c3cccc(C(F)(F)F)c3)n2)cc1` (stereo unspecified), the Inhibition worked out at 99%.

Compound `CN(C)CCOc1ccc2c(=O)cc(CCc3cccc(F)c3F)n(CC(=O)N(C)Cc3ccc(-c4ccc(C(F)(F)F)cc4)cc3)c2c1.O=C(O)C(O)C(O)C(=O)O` registered an Inhibition of 90%.

Regarding `CCNc1cc(C)nc(Nc2ccc(NC(=O)C3CCCC3)cc2)n1`, the Inhibition was 99%.

`CN(c1ccc2c(c1)nc(Nc1cc(C(C)(C)C)on1)n2C)c1ccnc(Nc2ccc(CS(C)(=O)=O)cc2)n1` showed an Inhibition of 89%.

`CC1(C)N=C(N)N=C(N)N1OCCCOc1cc(Cl)c(Cl)cc1Cl.Cl`: the Inhibition was determined as 95%.

Consider `COc1ccc2nccc([C@@H](O)CN3CCC(NCc4cc5cccc(O)c5c(=O)[nH]4)CC3)c2c1.Cl`, for which the Inhibition is 99%.

In turn, `CC[C@H](NC(=O)c1c(CN2CCC(N3CCCCC3)CC2)c(-c2ccccc2)nc2cc(O)ccc12)c1ccccc1` had an Inhibition of 94%.

In turn, `Cc1nc(N)nc(N)c1CCCOc1ccccc1Cl` displayed an Inhibition of 98%.

`COc1ccc(CNCC2CCC(CNCCc3ccccc3)CC2)cc1Cl` (stereo unspecified) showed an Inhibition of 100%.

For `COc1ccc2nccc([C@@H](O)CN3CCC(NC(=O)/C=C/c4cccc(C)c4)CC3)c2c1`, the Inhibition was determined as 84%.

The compound `O=C(/C=C/c1ccc(I)cc1)NCCCCCN1CCC(c2c[nH]c3ccc(O)cc23)CC1` registered an Inhibition of 97%.

Take `Cl.O=c1cc(NCCCNC2CCOc3c(I)cc(Cl)cc32)[nH]c2ccccc12` (stereo unspecified): the Inhibition was found to be 96%.

`Cc1nc(-c2cccc(Nc3ccnc4cc(-c5nccs5)ccc34)c2)no1.Cl` registered an Inhibition of 99%.

Turning to `CN(Cc1ccc(NC(=O)CCC2CCN(C(=O)/C=C/c3ccc(Cl)c(Cl)c3)CC2)cc1)C1CCOCC1`, the Inhibition is given as 94%.

On to `O=C(Nc1ccc(Cl)c(C(F)(F)F)c1)N[C@H]1CCN(CCCCCNC(=O)C2CC2c2ccc(Cl)c(Cl)c2)C1` (stereo partly specified), for which the Inhibition came to 94%.

As for `O=C(O)C(F)(F)F.OC1CCCN(Cc2cccc(-c3ccc(-c4nc5ccccc5[nH]4)cc3)c2)C1` (stereo unspecified), the Inhibition is on record as 85%.

`O=C(Nc1ccccc1)c1nn(CCCN2CCC(N3CCCC3)CC2)cc1-c1ccc(Cl)c(Cl)c1` yielded an Inhibition of 100%.

In turn, `Cl.NOCCCCOc1ccc(Br)cc1` showed an Inhibition of 99%.

In the case of `O=c1nc2[nH]c3ccccc3n2c(=O)[nH]1`, the Inhibition is reported as 95%.

Turning to `Cc1nc(NCCc2c[nH]cn2)cc(NCc2ccccc2)n1`, the Inhibition is given as 100%.

For `CCn1c(Sc2ccc(C#N)c([N+](=O)[O-])c2)nnc1-c1cc(OC)cc(OC)c1`, the Inhibition is on record as 93%.

The subject of the next assay is Plasmodium falciparum. In words: GSK_TCMDC: Inhibition of Plasmodium falciparum Dd2 in whole red blood cells, using parasite LDH activity as an index of growth. Test compounds present at 2uM. It is filed as functional.
The compound `COc1ccc2nccc([C@@H](O)CN3CCC(NC[C@H](Cc4ccccc4)NC(=O)OC(C)(C)C)CC3)c2c1.O=C(O)C(=O)O` yielded an Inhibition of 86%.

`CC(C)(CNCc1ccc(F)c(F)c1)c1nc(-c2ccnc(N)n2)c(-c2ccc(Cl)c(O)c2)[nH]1.Cl` returned an Inhibition of 79%.

As for `Fc1ccc2[nH]c(-c3ccc(-c4ccc(CNCCN5CCNCC5)cc4)cc3)nc2c1.O=C(O)C(F)(F)F`, the Inhibition was 70%.

`COc1ccc(S(=O)(=O)NC2CCN(CCNC(=O)Nc3cc(C)nc4ccccc34)C2)cc1` (stereo unspecified) came in with an Inhibition of 41%.

The compound `CCN1CCCC1CNC(=O)c1cc2c(-c3ccc(Cl)cc3)nn(C)c2s1` (stereo unspecified) showed an Inhibition of 20%.

`COc1ccc(CCNCCCCCNCCc2ccc(Cl)cc2)cc1OC.Cl` came in with an Inhibition of 0%.

On to `COc1ccc(C(=O)N[C@@H](CC(C)C)C(=O)N[C@H](/C=N/NC(=O)c2ccccc2)CCc2ccccc2)cc1OCCN1CCOCC1`, for which the Inhibition is given as 86%.

`CN1CCC[C@@H](Oc2cc3c(cc2Br)CCN3C(=O)Nc2ccc(-c3ccncc3)c(Cl)c2)C1` registered an Inhibition of 64%.

As to `O=C(Nc1ccc(OC2CCN(Cc3ccc(F)cc3)CC2)c(Cl)c1)c1ccco1.O=C(O)C(F)(F)F`, the Inhibition is on record as 95%.

Compound `Cc1ccc(-c2nc3ccccc3o2)cc1NCc1cc(Cc2ccccc2)ccc1O` yielded an Inhibition of 50%.

`O=C1SC(=Cc2ccc(O)c(O)c2)C(=O)N1c1ccccc1` had an Inhibition of 17%.

`Cc1cc(NCC2CCN(CC3CCCCC3)C2)nc(Nc2ccc(Br)cc2)n1` (stereo unspecified) displayed an Inhibition of 78%.

The compound `Cc1cccc(Cn2nc(-c3ccccc3)c(N3CCCCC3)cc2=O)c1` registered an Inhibition of 0%.

`CN(C)CCCOc1c(C(C)(C)C)cc(-c2cc(C(C)(C)C)c(OCCCN(C)C)c(C(C)(C)C)c2)cc1C(C)(C)C`: the Inhibition was 99%.

The compound `CC(C)CNCc1ccc(-c2ccc(CN(C(=O)NCCc3ccccc3)C3CCN(Cc4ccccc4)CC3)cc2)cc1.O=C(O)C(F)(F)F` displayed an Inhibition of 62%.

In turn, `Cn1cc(-c2ccccc2C(=O)O)c(=O)c2cc(Cl)ccc21` yielded an Inhibition of 0%.

The compound `Cc1cc(-c2nc3ccc(C(=O)NCc4ccccc4)cc3n2C2CCN(C(=O)c3ccc(-c4ccccc4)cc3)CC2)ccn1` displayed an Inhibition of 97%.

As to `O=C(O)C(F)(F)F.O=C(c1ccccc1)N(Cc1ccccc1-c1ccc(CNCCc2ccccc2)cc1)C1CCN(Cc2ccccc2)CC1`, the Inhibition worked out at 69%.

As to `Nc1cccc(CNCc2cccc(-c3cccc(-c4nc5cc(F)ccc5[nH]4)c3)c2)c1.O=C(O)C(F)(F)F`, the Inhibition turned out to be 82%.

Turning to `Cc1ccc(Nc2nccc(NCC(O)c3cccc(C(F)(F)F)c3)n2)cc1` (stereo unspecified), the Inhibition stood at 74%.

Consider `CN(C)CCOc1ccc2c(=O)cc(CCc3cccc(F)c3F)n(CC(=O)N(C)Cc3ccc(-c4ccc(C(F)(F)F)cc4)cc3)c2c1.O=C(O)C(O)C(O)C(=O)O`, for which the Inhibition stood at 60%.

Consider `CCNc1cc(C)nc(Nc2ccc(NC(=O)C3CCCC3)cc2)n1`, for which the Inhibition came out at 69%.

For `CN(c1ccc2c(c1)nc(Nc1cc(C(C)(C)C)on1)n2C)c1ccnc(Nc2ccc(CS(C)(=O)=O)cc2)n1`, the Inhibition is recorded as 13%.

In turn, `CC1(C)N=C(N)N=C(N)N1OCCCOc1cc(Cl)c(Cl)cc1Cl.Cl` yielded an Inhibition of 95%.

`COc1ccc2nccc([C@@H](O)CN3CCC(NCc4cc5cccc(O)c5c(=O)[nH]4)CC3)c2c1.Cl`: the Inhibition turned out to be 66%.

On to `CC[C@H](NC(=O)c1c(CN2CCC(N3CCCCC3)CC2)c(-c2ccccc2)nc2cc(O)ccc12)c1ccccc1`, for which the Inhibition is reported as 13%.

On to `Cc1nc(N)nc(N)c1CCCOc1ccccc1Cl`, for which the Inhibition was 5%.

For the compound `COc1ccc(CNCC2CCC(CNCCc3ccccc3)CC2)cc1Cl` (stereo unspecified), the Inhibition is reported as 29%.

In turn, `COc1ccc2nccc([C@@H](O)CN3CCC(NC(=O)/C=C/c4cccc(C)c4)CC3)c2c1` gave an Inhibition of 28%.

Turning to `O=C(/C=C/c1ccc(I)cc1)NCCCCCN1CCC(c2c[nH]c3ccc(O)cc23)CC1`, the Inhibition turned out to be 1%.

The compound `Cl.O=c1cc(NCCCNC2CCOc3c(I)cc(Cl)cc32)[nH]c2ccccc12` (stereo unspecified) returned an Inhibition of 48%.

`Cc1nc(-c2cccc(Nc3ccnc4cc(-c5nccs5)ccc34)c2)no1.Cl` had an Inhibition of 90%.

In the case of `CN(Cc1ccc(NC(=O)CCC2CCN(C(=O)/C=C/c3ccc(Cl)c(Cl)c3)CC2)cc1)C1CCOCC1`, the Inhibition was 2%.

Compound `O=C(Nc1ccc(Cl)c(C(F)(F)F)c1)N[C@H]1CCN(CCCCCNC(=O)C2CC2c2ccc(Cl)c(Cl)c2)C1` (stereo partly specified) registered an Inhibition of 0%.

In turn, `O=C(O)C(F)(F)F.OC1CCCN(Cc2cccc(-c3ccc(-c4nc5ccccc5[nH]4)cc3)c2)C1` (stereo unspecified) showed an Inhibition of 16%.

The compound `O=C(Nc1ccccc1)c1nn(CCCN2CCC(N3CCCC3)CC2)cc1-c1ccc(Cl)c(Cl)c1` gave an Inhibition of 98%.

`Cl.NOCCCCOc1ccc(Br)cc1` displayed an Inhibition of 0%.

As to `O=c1nc2[nH]c3ccccc3n2c(=O)[nH]1`, the Inhibition is reported as 0%.

For `Cc1nc(NCCc2c[nH]cn2)cc(NCc2ccccc2)n1`, the Inhibition turned out to be 5%.

In the case of `CCn1c(Sc2ccc(C#N)c([N+](=O)[O-])c2)nnc1-c1cc(OC)cc(OC)c1`, the Inhibition was determined as 82%.

Values taken from ChEMBL document CHEMBL1157539, “Thousands of chemical starting points for antimalarial lead identification” (Nature, 2010).
